Laboratory results reported in PubChem BioAssay (Tox21).
Results filed as inconclusive are left out. A call without a number means that no potency is given here. Activity calls are given as the source filed them. Calls come from the whole dose curve; as a rule, active = well fitted cell-killing curve with a large enough effect in the repeat runs (not every such curve was filed as active); inconclusive = weak or mixed curves, or effect the other way; inactive = no such curve, though single readings can be large or run the other way.

assay: qHTS assay to identify small molecule antagonists of the estrogen related receptor signaling pathway with the pleiotropic PPARgamma coactivator (PGC) from Tox21 10K library - cell viability counter screen (AID 1224840); details: PGC/ERR reporter cells viability, CellTiter-Fluor, 17.5 h; series mostly up to 92.4 µM; note: nearly all actives have a fitted effect of over 40% in size
Source text: National Center for Advancing Translational Sciences [NCATS]
NIH Chemical Genomics Center [NCGC]
U.S. Environmental Protection Agency [EPA]
National Institutes of Environmental Health Sciences [NIEHS]
National Toxicology Program [NTP]
U.S. Food and Drug Administration [FDA]
Estrogen related receptors (ERRs), the first orphan nuclear receptors discovered, play an important role in the control of cellular energy metabolism. ERRs are required for high-energy production in response to the environmental challenges. The pleiotropic PPARgamma coactivator (PGC) is a major partner of ERR and a key regulator in energy homeostasis. Together they have been implicated in the etiology of metabolic disorders such as Type 2 diabetes and metabolic syndrome. ERR-alpha was also identified as an adverse marker for breast cancer progression; ERR-alpha-positive tumors have a poor prognosis. To screen and to identify environmental compounds that perturb the ERR and PGC/ERR signaling pathways could provide valuable information for potential therapeutic or preventive measures in the treatment of metabolic disease. To differentiate true PGC/ERR antagonists or agonist from cytotoxic substances, the assay is multiplexed with cell viability assay.
Tox21 Assay Protocol Summary:
The PGC/ERR cells were dispensed at 2,000 cells/5 ul/well in 1536-well white plates using a Multidrop dispenser. After the assay plates were incubated at a 37 C/5% CO2 incubator for 6 hours, 23 nL of compounds dissolved in DMSO, positive and negative controls or DMSO only was transferred to the assay plate by a pin tool. The plates were incubated at 37 C for 17.5 hours. 1 ul/well of CellTiter-Fluor reagent was added into the assay plates using a Flying Reagent Dispenser. After 30-minute incubation at 37 C/5% CO2, the fluorescence intensity in the plates was measured using a ViewLux plate reader.

Structure (SMILES) | Potency
N[C@@H](Cc1cc(I)c(Oc2ccc(O)c(I)c2)c(I)c1)C(=O)O | inactive
COc1c2ccoc2cc2oc(=O)ccc12 | inactive
C=C(CC(=O)O)C(=O)O | inactive
C=C1C[C@]23C[C@@]1(O)CC[C@H]2[C@@]12C=C[C@H](O)[C@@](C)(C(=O)O1)[C@H]2[C@@H]3C(=O)O | inactive
CC(=O)C(C)C | inactive
Cc1cc(CC(=O)O)n(C)c1C(=O)c1ccc(Cl)cc1 | inactive
CCCCCNCCCCC | inactive
CCCCC(=O)O | inactive
O=C1C(N(CO)C(=O)NCO)N(CO)C(=O)N1CO (stereo not given) | inactive
O=C1CCCCCCCCCCC1 | inactive
CC(C=O)Cc1ccc(C(C)(C)C)cc1 (stereo not given) | inactive
CC(=O)CC(=O)N(C)C | inactive
O=[N+]([O-])c1cc(C(F)(F)F)ccc1Cl | inactive
C=CC(=O)NCOCCCC | inactive
CC(C)=CCC/C(C)=C/C=O | inactive
CC[N+](CC)(CC(=O)Nc1c(C)cccc1C)Cc1ccccc1 | inactive
CCn1cc(C(=O)O)c(=O)c2cc3c(cc21)OCO3 | inactive
CCCCCCC(=O)O | inactive
COC(=O)/C=C\C(=O)OC | inactive
CC(O)CNCC(C)O (stereo not given) | inactive

Structure (SMILES) | Potency
Cc1cc(C)cc(O)c1 | inactive
O=C1OC(=O)c2c(Cl)c(Cl)c(Cl)c(Cl)c21 | inactive
CCc1cccc(CC)c1N | inactive
Cc1ccc(C(C)C)cc1 | inactive
CCCCCCCC(=O)O | inactive
CO[Si](CCCNCCN)(OC)OC | inactive
CC(C)(CO)CO | inactive
CC(=O)Nc1ccc(CC(=O)O)cc1 | inactive
CC1(C)C(=O)N(Cl)C(=O)N1Cl | inactive
CCCOCC(C)O (stereo not given) | inactive
CS(=O)(=O)c1ccc(Cl)cc1 | inactive
O=C(O)C1=NN(c2ccc(S(=O)(=O)O)cc2)C(=O)C1 | inactive
CCN(CC)CCNC(=O)c1ccc(N)cc1 | inactive
CC(=O)OC/C=C(\C)CCC=C(C)C | inactive
OB(O)O | inactive
NC(N)=S | inactive
COCN(COC)c1nc(N(COC)COC)nc(N(COC)COC)n1 | inactive
CC1(C)[C@@H](O[C@H]2O[C@H](C(=O)O)[C@@H](O)[C@H](O)[C@H]2O[C@@H]2O[C@H](C(=O)O)[C@@H](O)[C@H](O)[C@H]2O)CC[C@]2(C)[C@H]3C(=O)C=C4[C@@H]5C[C@@](C)(C(=O)O)CC[C@]5(C)CC[C@@]4(C)[C@]3(C)CC[C@@H]12 | inactive
COc1c(Cl)ccc(Cl)c1C(=O)O | inactive
CC(COCC(C)OC(=O)c1ccccc1)OC(=O)c1ccccc1 (stereo not given) | inactive
